From PubChem BioAssay
PI5P4K alpha inh = qHTS for Inhibitors of phosphatidylinositol 5-phosphate 4-kinase (PI5P4K) | 330,000 compounds, 1.2% hits | max response, % | Phosphatidylinositol 5-phosphate 4-kinase type-2 alpha (Homo sapiens), P48426 | AID 652105, 2013 | PI5P4Kalpha enzyme, ADP-Glo luminescence, 60 min; hits give low values; active = max response of -50% or lower; inconclusive = between -30% and -50%; inactive = -30% or higher; note: value at the top dose of about 77 µM; % is set by controls: 0 for no effect and ±100 for the full control effect
Target sequence (P48426 whole entry, looked up): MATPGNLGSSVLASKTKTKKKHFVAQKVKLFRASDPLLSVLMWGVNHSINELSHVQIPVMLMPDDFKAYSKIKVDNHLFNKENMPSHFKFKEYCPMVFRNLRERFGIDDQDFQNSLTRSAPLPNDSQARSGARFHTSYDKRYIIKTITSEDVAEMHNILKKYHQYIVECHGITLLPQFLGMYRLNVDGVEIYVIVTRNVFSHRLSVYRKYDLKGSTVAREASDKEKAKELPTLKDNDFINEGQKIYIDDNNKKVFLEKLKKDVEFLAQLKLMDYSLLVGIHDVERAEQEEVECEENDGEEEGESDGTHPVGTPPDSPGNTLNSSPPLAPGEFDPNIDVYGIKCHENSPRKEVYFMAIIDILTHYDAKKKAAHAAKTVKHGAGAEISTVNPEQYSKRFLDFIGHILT
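ADP-Glo luminescence end-point after a 60 min room-temperature kinase reaction. PI5P4Kalpha and substrate in HEPES pH 7.4 buffer with EGTA, 0.1% CHAPS and 5% DMSO; ATP at 5 microM final.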
BAZ2B block = qHTS Assay for Inhibitors of BAZ2B | Bromodomain adjacent to zinc finger domain protein 2B (Homo sapiens), Q9UIF8 | AlphaScreen BAZ2B-H3K14Ac peptide displacement | Potency, µM (titrated, usually from 114 µM), for the others: at the highest dose activity change, negative = inhibition, most hits filed as inhibitors | 360,000 compounds, 4.4% hits; note: potency is the fitted concentration of half-maximal effect; % is set by controls: 0 for no effect and ±100 for the full control effect; nearly all actives have a fitted effect of over 60% in size
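BAZ2B (50 nM) with biotin-H3(5-23)K14Ac peptide (50 nM) in PBS pH 7.4, 0.01% Tween-20, preformed 30 min, then compound 30 min at room temperature; top concentration 110uM. AlphaScreen streptavidin donor/nickel chelate acceptor beads (10 ug/mL final), 20 min dark, signal read.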
PLK1 PBD inh = qHTS for Inhibitors of PLK1-PDB (polo-like kinase 1 - polo-box domain): Primary Screen; Plk1 PBD binding of FITC phosphopeptide, fluorescence polarization; 360,000 compounds, 2.8% hits; Potency, µM, without a hit: max response, negative = inhibition, hits mostly inhibitors; AID 720504, 2013; note: potency is the fitted concentration of half-maximal effect; series mostly up to about 57 µM; % is set by controls: 0 for no effect and ±100 for the full control effect; nearly all actives have a fitted effect of over 65% in size
JMJD2A Tudor = qHTS Assay for Inhibitors of JMJD2A-Tudor Domain; Lysine-specific demethylase 4A (Homo sapiens), O75164; AlphaScreen JMJD2A-Tudor / H3K4me3 peptide binding; Potency, µM (top dose mostly 114 µM), for the others: at the top dose activity change, negative = inhibition, most hits filed as inhibitors; 390,000 compounds, 4.4% hits; AID 504339, 2011; note: potency is the fitted concentration of half-maximal effect; % is set by controls: 0 for no effect and ±100 for the full control effect; nearly all actives have a fitted effect of over 50% in size
G9a inh = qHTS Assay for Inhibitors of Histone Lysine Methyltransferase G9a. Histone-lysine N-methyltransferase EHMT2 (Homo sapiens), Q96KQ7. G9a H3K9 monomethylation, AlphaScreen, 2 h. Potency, µM (series often up to 102 µM), inactives show top-dose activity, negative = inhibition, hits mostly inhibitors. 350,000 compounds, 8.8% hits. AID 504332, 2011; note: potency is the fitted concentration of half-maximal effect; % is set by controls: 0 for no effect and ±100 for the full control effect; nearly all actives have a fitted effect of over 75% in size
Target sequence (Q96KQ7 913-1193 limits assumed): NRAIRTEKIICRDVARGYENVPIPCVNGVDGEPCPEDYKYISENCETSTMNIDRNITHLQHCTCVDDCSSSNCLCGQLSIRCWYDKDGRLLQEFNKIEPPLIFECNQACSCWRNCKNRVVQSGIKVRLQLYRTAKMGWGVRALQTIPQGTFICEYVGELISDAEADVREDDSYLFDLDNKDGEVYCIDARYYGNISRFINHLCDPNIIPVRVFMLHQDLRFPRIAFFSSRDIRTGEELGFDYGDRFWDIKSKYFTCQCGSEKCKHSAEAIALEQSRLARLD
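Compounds were preincubated with 20 nM G9a for 15 min, after which biotinylated H3K9 peptide (500 nM) and SAM (20 uM) started a 2 h room-temperature reaction. Monomethylated product was quantified by antibody-based AlphaScreen chemiluminescence.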
HP1b chromo inh = HTS for Inhibitors of HP1-beta Chromodomain Interactions with Methylated Histone Tails | AlphaScreen HP1-beta / biotin-H3K9me3 peptide binding | Potency, µM (titrated, usually from 114 µM), inactives show at the highest dose activity change, negative = inhibition, most hits filed as inhibitors | 390,000 compounds, 0.56% hits | AID 540317, 2011; note: potency is the fitted concentration of half-maximal effect; nearly all actives have a fitted effect of over 70% in size
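Compound inhibition of the preformed complex between 50 nM HP1-beta and 50 nM biotinylated H3K9me3 peptide was read by AlphaScreen. Buffer was PBS pH 7.4 with 0.01% Tween-20. Incubations ran 30 min at room temperature, with 10 ug/mL donor/acceptor beads.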
Numbers without * were called inactive; ? = inconclusive; nt = not tested or not shown; [ ] = another dose, or the depositor's remark. This is a sample that favours compounds with a hit; in the whole collection about 12% have one here. Unless noted, calls come from the whole dose curve; as a rule, active = well fitted curve in the direction sought with a large enough effect; inconclusive = small, poorly fitted or top-dose-only effect, or another doubt; inactive = no such curve, though single readings can be large; an effect the other way counts as inactive or inconclusive.

SMILES	PI5P4K alpha inh	BAZ2B block	PLK1 PBD inh	JMJD2A Tudor	G9a inh	HP1b chromo inh
Cc1onc(-c2c(F)cccc2Cl)c1C(=O)Nc1sc2c(c1C(N)=O)CCC2	nt	2%	-6%	-9%	50µM*	3%
CCOC(=O)Cc1csc(NC(=O)CCC(=O)O)n1	1	-23%	-6%	-2%	nt	24%
OC(c1ccccc1)(c1ccccc1)C1CCN(C(=S)NC2CCCC2)CC1	-6	-32%	-14%	-22%	40µM*	-6%[57 µM]
CC(C)C(Cl)=NOC(=O)Nc1ccc(S(N)(=O)=O)cc1	0	nt	8.4µM*	-8%	nt	-29%
CC1(C)CC(=O)C2=C(C1)Nc1ccccc1NC2c1ccc([N+](=O)[O-])cc1 (configuration not stated)	-6	nt	-16%	-27%	nt	4%
COc1ccccc1N1CCN(C(=O)c2cc3c(=O)n(Cc4cccnc4)ccc3nc2C)CC1	nt	-13%	nt	-20%	10%[59 µM]	-8%
Oc1c(Br)cc(Br)cc1/C=N/n1c(-c2ccccc2)n[nH]c1=S	-54*	?	?	40µM*	10%[0.501 µM]	?
Cc1ccccc1CNC(=O)Cn1c(=O)c2cccn2c2cccnc21	nt	-10%	nt	-31%	-11%[59 µM]	-1%
CCOC(=O)/C(C#N)=C1/C=Nc2ccccc2N1	nt	-39%	-1%	-13%	-9%[12.7 µM]	19%
COc1cccc(-n2c(COc3ccc(C)cc3)nnc2SCC(N)=O)c1	nt	?	-7%	-15%	?	10%
CC1(C)Cc2ccccc2-c2n[nH]c(=S)n21	nt	-16%	?	3.2µM*	13µM*	-2%
Cc1c(NC(=O)c2ccc(Cl)nc2)cccc1-c1nc2cccnc2s1	1	-16%	-18%	-3%	21%	79%
COc1ccc(CNC(=O)CCc2nnc3ccc(NCCCN4CCCC4=O)nn23)cc1	-1	-5%[57.1 µM]	1%	-8%	5%	41%
Cc1cc(C)c2c(c1)NC(C(=O)O)C1CC=CC21 (configuration not stated)	-79*	11µM*	3µM*	13µM*	nt	20µM*
Cc1ccc(/C=C/C(=O)OCC(=O)Nc2cccnc2Cl)o1	0	nt	-5%	-18%	nt	-21%
COc1ccccc1-n1c(CNC(=O)c2cccs2)n[nH]c1=S	0	-17%	-4%	?	?	13%
Cc1cc(-c2nnc(SCC(=O)Nc3ccccc3F)n2N)n[nH]1	0	-6%	-14%	-3%	-3%[0.0925 µM]	23%
CC(=O)N1CC(O)CC1C(=O)O (configuration not stated)	nt	nt	nt	nt	-3%[12.7 µM]	nt
COC(=O)c1ccc(CSc2nc3ccc(S(=O)(=O)N4CCOCC4)cc3[nH]2)cc1	-4	-28%	-6%	-32%	14µM*	11%
COc1ccc(-c2csc(N(CCCN(C)C)C(=O)c3ccc(C)cc3)n2)cc1	13	?	4%	?	79µM*	-8%
CCSc1oc(-c2ccco2)nc1S(=O)(=O)c1ccc(F)cc1	nt	3%	-7%	-15%	4µM*	14%
COc1ccc(C(=O)NNC(=S)Nc2ccccc2)cc1	0	-3%	-2%	-4%	45µM*	15%
CN(c1ccccc1)S(=O)(=O)c1cccc(C(=O)NCCc2ccc(O)c(O)c2)c1	?	-38%	-8%	13µM*	8.9µM*	?
COC(=O)c1c(NC(=S)Nc2ccc(F)cc2[N+](=O)[O-])sc2c1CCCCC2	8	?	?	?	35µM*	-31%
CCOC(=O)c1cc2c(n(-c3ccc(Cl)cc3)c1=O)CCCC2=O	-7	10%	-12%	-14%	9%	10%
SMILES	PI5P4K alpha inh	BAZ2B block	PLK1 PBD inh	JMJD2A Tudor	G9a inh	HP1b chromo inh
CCOC(=O)C1=C(CSc2nc(CC)c(C)cc2C#N)OC(N)=C(C#N)C1c1ccc(OC)cc1 (configuration not stated)	-13	-25%	?	32µM*	4.5µM*	21%
CSCCC1COC(c2cccs2)=N1 (configuration not stated)	1	nt	-6%	-22%	0.89µM*	14%
Cc1c(Cl)c(-c2n[nH]c(=S)n2-c2ccccc2)nn1C	0	2%	2%	4.5µM*	8.9µM*	28%
COCCCn1c(=O)/c(=C\c2ccccc2OC(F)F)s/c1=C(/C#N)C(N)=O	4	-25%	3%	-6%	-4%	30%
Cc1cc(SCC(=O)NC(=O)c2cccn2C)nc2ccccc12	-5	?	?	?	50µM*	2%
CCN(CCCNC(=O)c1cc(Nc2ccc(OC)cc2OC)nc2ccccc12)c1cccc(C)c1	nt	nt	nt	?	?	-20%
CCN(CC)CCNC(=O)Cn1nc(C)c2c(C)n(-c3ccccc3)nc2c1=O	nt	-6%	nt	-12%	-22%[59 µM]	-3%
CC(C)(C)OC(=O)CNC(=O)c1nc[nH]c1C(=O)N1CCNCC1	-2	79µM*	0%	?	22%[2.33 µM]	35%
Cc1ccc(Cl)cc1N1CCN(S(=O)(=O)c2c(C)[nH]c(=O)[nH]c2=O)CC1	0	4%	-5%	-9%	44%[12.7 µM]	30%
COc1cc(C=C(C#N)C(=O)c2ccccc2)cc(OC)c1OC	-1	nt	3.8µM*	nt	nt	nt
Cc1cccc(NNC(=S)Nc2ccccc2)c1	-1	nt	?	nt	nt	nt
Cn1c(-c2ccccc2)cnc1NCc1ccccc1O	nt	50µM*	nt	28µM*	10µM*	?
Cc1onc(-c2ccccc2)c1C(=O)NCc1ccco1	-18	8%	-12%	-11%	50µM*	22%
CCOC(=O)c1cnc2c(C(=O)OC)cccc2c1NCc1cccnc1	2	-36%	-8%	5%	-14%	39%
